Experiment [1] is described as follows: ATG_ISRE_CIS: Attagene CIS-FACTORIAL HepG2 Assay for human Interferon Regulatory Factor 1 (IRF1) binding to an Interferon-Stimulated Response Element (ISRE) (AID 2282948). The conditions noted are these: HepG2 ISRE cis-reporter (Attagene), mRNA transcription readout; actives raise or lower the signal. Put shortly: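 Multiplexed mRNA reporter readout in human liver HepG2 cells: cis-element-driven reporters transfected, compound added for 24 h, transcripts amplified, fluorescently labelled and sized by capillary electrophoresis; curve fitting bidirectional against DMSO.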

Experiment [2] in a line: ATG_M_32_CIS: Attagene CIS-FACTORIAL HepG2 Assay for M32 Transcription Factor (Internal Marker) (AID 2282949).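 Further: background control marker of the multiplexed CIS panel rather than a real target.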 The conditions noted are these: HepG2 Attagene cis-factorial M32 reporter, mRNA; actives raise or lower the signal. Put shortly:
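HepG2 human liver cells transiently transfected with cis-promoter-driven multiple reporter transcription units, dosed 24 h. Reporter mRNA quantified by RT-PCR, FAM-labelled primer extension, HpaI digest and capillary electrophoresis; bidirectional fit versus DMSO baseline.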

Experiment [3] can be described thus: ATG_M_06_CIS: Attagene CIS-FACTORIAL HepG2 Assay for M06 Transcription Factor (Internal Marker) (AID 2282950). The conditions noted are these: HepG2 Attagene CIS-FACTORIAL M06 internal marker reporter; actives raise or lower the signal. Put shortly: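 One of many multiplexed endpoints: HepG2 reporter mRNA after 24 h dosing, detected by RT-PCR and capillary electrophoresis fluorescence; gain or loss of signal analysed against DMSO.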

Experiment [4] deals with Hypoxia-inducible factor 1-alpha (Homo sapiens) (UniProt Q16665). Put plainly: ATG_HIF1a_CIS: Attagene CIS-FACTORIAL HepG2 Assay for human Hypoxia Inducible Factor 1 (HIF1A) (AID 2282951). The conditions noted are these: HepG2 Attagene cis-factorial HIF1a reporter transcription; actives raise or lower the signal. Summed up: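 HepG2, transient cis-reporter library, 24 h dosing. RNA → RT (oligo dT) → PCR → 6-FAM primer extension → HpaI → CE. Bidirectional curve fit vs DMSO.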

In experiment [5] the target is Hepatocyte nuclear factor 6 (Homo sapiens) (UniProt Q9UBC0). Nature of the experiment: ATG_HNF6_CIS: Attagene CIS-FACTORIAL HepG2 Assay for human Hepatocyte Nuclear Factor 6 (HNF6) (AID 2282952). As to conditions: HepG2 Attagene cis-factorial HNF6 reporter transcription; actives raise or lower the signal. Put shortly: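 Endogenous factor activity read in transiently transfected HepG2 via promoter-regulated reporter transcripts. RNA harvested 24 h post-dosing, reverse-transcribed, PCR-amplified, FAM-labelled, HpaI-digested and resolved by capillary electrophoresis; fitted in both directions against DMSO.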

The target in experiment [6] is Heat shock factor protein 1 (Homo sapiens) (UniProt Q00613). Nature of the experiment: ATG_HSE_CIS: Attagene CIS-FACTORIAL HepG2 Assay for human Heat Shock Transcription Factor 1 (HSE) (AID 2282953). As to conditions: HepG2 HSE cis-reporter, Attagene RNA transcription; actives raise or lower the signal. Put shortly:
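Using HepG2 with transfected cis-driven reporter constructs, compound effects on endogenous factor activity are scored as reporter mRNA change at 24 h. Detection: RT-PCR, HpaI digestion, capillary electrophoresis; bidirectional fitting to DMSO.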

The nature of experiment [7]: ATG_MRE_CIS: Attagene CIS-FACTORIAL HepG2 Assay for human Metal Responsive Element (MRE) (AID 2282954). The conditions noted are these: HepG2 MRE cis-reporter transcription, Attagene multiplex; actives raise or lower the signal. Summed up: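 Cells were transfected with cis-promoter reporter transcription units, then dosed for 24 h. RNA was reverse-transcribed, amplified, fluorescently labelled and resolved by capillary electrophoresis, and activity was fitted in both directions relative to DMSO.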

Experiment [8] can be described thus: ATG_PBREM_CIS: Attagene CIS-FACTORIAL HepG2 Assay for human Phenobarbital-responsive Enhancer Module (PBREM) (AID 2282955). The conditions noted are these: HepG2 PBREM cis-reporter, Attagene multiplexed transcription; actives raise or lower the signal. Summed up: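 HepG2, transient MRTU transfection, 24 h dosing; RNA → oligo(dT) RT → PCR → 6-FAM extension → HpaI → CE. Bidirectional fit vs DMSO.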

For experiment [9], the target named is Paired box protein Pax-6 (Homo sapiens) (UniProt P26367). Put plainly: ATG_Pax6_CIS: Attagene CIS-FACTORIAL HepG2 Assay for human Paired Box 6 (PAX6) (AID 2282956). As to conditions: HepG2 CIS-FACTORIAL PAX6 reporter transcription, RNA readout; actives raise or lower the signal. Summed up: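 Fluorescent RT-PCR products separated by capillary electrophoresis report PAX6-linked promoter mRNA in HepG2 cells 24 h post-dose. Curves fitted bidirectionally, DMSO as negative control.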

The nature of experiment [10]: ATG_PXRE_CIS: Attagene CIS-FACTORIAL HepG2 Assay for human Pregnane X Receptor Element (PXRE) (AID 2282957). The conditions noted are these: HepG2 Attagene CIS-FACTORIAL PXRE reporter, mRNA; actives raise or lower the signal. Put shortly: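 Reporter transcripts under endogenous PXR-responsive cis-regulation quantified from total RNA of transfected HepG2 cells 24 h post-dosing, via RT-PCR with fluorescent primer extension and capillary electrophoresis. Gain or loss of signal fitted against DMSO baseline.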

Experiment [11] can be described thus: ATG_PPRE_CIS: Attagene CIS-FACTORIAL HepG2 Assay for human Peroxisome Proliferator-activated Response Element (PPRE) (AID 2282958). The conditions noted are these: HepG2 PPRE cis-element reporter, Attagene transcription factor profiling; actives raise or lower the signal. Put shortly: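 Transcript-level reporter induction in transfected HepG2 cells after 24 h chemical exposure, quantified by fluorescence from RT-PCR products separated by capillary electrophoresis.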

Experiment [12] can be described thus: ATG_Sox_CIS: Attagene CIS-FACTORIAL HepG2 Assay for human SRY-box transcription factor (SOX) (AID 2282960). The conditions noted are these: HepG2 Attagene cis-factorial SOX reporter, mRNA; actives raise or lower the signal. Put shortly: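 Cells were transfected with reporter constructs under cis-regulatory promoters, then exposed to chemicals for 24 h. Reporter transcripts were quantified by fluorescence after RT-PCR and capillary electrophoresis; activity was fitted in both directions against DMSO.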

Experiment [13] has as its target Transcription factor Sp1 (Homo sapiens) (UniProt P08047). Put plainly: ATG_Sp1_CIS: Attagene CIS-FACTORIAL HepG2 Assay for human Specificity Protein 1 (Sp1) (AID 2282961). The conditions noted are these: HepG2 Sp1 cis-reporter transcription, actives raise or lower the signal. Put shortly:
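Measures mRNA induction of an Sp1-linked reporter in HepG2 cells 24 h post-dosing. Multiplexed reporters read by RT-PCR and capillary electrophoresis; DMSO serves as negative control and baseline.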

Experiment [14] in a line: ATG_SREBP_CIS: Attagene CIS-FACTORIAL HepG2 Assay for human Sterol Regulatory Element Binding (SREBP) (AID 2282962). The conditions noted are these: HepG2 Attagene cis-factorial SREBP reporter, mRNA; actives raise or lower the signal. Put shortly: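 Endogenous factor activity is measured in HepG2 through multiplexed reporter units under cis-element control. Following a 24 h incubation, reporter transcripts are reverse-transcribed, PCR-amplified and sized by capillary electrophoresis; activity is fitted in both directions relative to DMSO.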

Experiment [15] has as its target Signal transducer and activator of transcription 3 (Homo sapiens) (UniProt P40763). Put plainly: ATG_STAT3_CIS: Attagene CIS-FACTORIAL HepG2 Assay for human Signal Transducer and Activator of Transcription 3 (STAT3) (AID 2282963). The conditions noted are these: HepG2, Attagene cis-factorial STAT3 reporter transcription; actives raise or lower the signal. Put shortly: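 HepG2, MRTU-transfected, 24 h dosing. RNA → RT → PCR → FAM label → HpaI → CE. Bidirectional fit vs DMSO.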

The nature of experiment [16]: ATG_TA_CIS: Attagene CIS-FACTORIAL HepG2 Assay for human TA Basal Promoter (AID 2282964). The conditions noted are these: HepG2 Attagene CIS-factorial TA basal promoter reporter; actives raise or lower the signal. Put shortly:
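Transient MRTU transfection of HepG2 preceded 24 h compound exposure. Reporter mRNA levels were then read by RT-PCR with capillary electrophoresis, and this background-control endpoint was fitted bidirectionally to DMSO.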

Experiment [17] can be described thus: ATG_TCF_b_cat_CIS: Attagene CIS-FACTORIAL HepG2 Assay for human T-Cell-Factor with beta-catenin (TCF/b-cat) (AID 2282965). The conditions noted are these: HepG2 TCF/beta-catenin cis-reporter transcription, actives raise or lower the signal. Summed up:
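HepG2 cells transiently transfected with multiple cis-promoter-regulated reporter transcription units, so endogenous transcription factor activity is measured. Reporter mRNA read 24 hours after dosing by RT-PCR, fluorescent labelling and capillary electrophoresis; bidirectional fitting against DMSO.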

Experiment [18] is described as follows: ATG_GRE_CIS: Attagene CIS-FACTORIAL HepG2 Assay for human Glucocorticoid Response Elements (GRE) (AID 2282947). The conditions noted are these: HepG2 GRE cis-reporter, Attagene multiplex mRNA; actives raise or lower the signal. Put shortly:
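Cells (HepG2) bearing transfected cis-promoter reporter transcription units were treated with chemical for 24 hours. Reporter mRNA was measured via RT-PCR with capillary electrophoresis, and activity was fitted in both directions relative to DMSO.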

The nature of experiment [19]: ATG_RORE_CIS: Attagene CIS-FACTORIAL HepG2 Assay for human RAR-related Orphan Receptor Element (RORE) (AID 2282959). The conditions noted are these: HepG2 Attagene cis-factorial RORE reporter, mRNA; actives raise or lower the signal. Summed up: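 Multiplexed reporter assay measuring mRNA induction from a cis promoter element in transiently transfected HepG2 cells after 24 h treatment. Detection via RT-PCR and capillary electrophoresis fluorescence; DMSO serves as baseline.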

Broadly, the AC50 is the concentration giving half of the maximal activity seen.

Each structure is given as a SMILES string. The source made the active and inactive calls. How the source made its calls: active means hit-call score of the fitted dose curve at least 0.9, where 1 is the maximum; inactive means score below 0.9.

Chain of Hepatocyte nuclear factor 6 (Homo sapiens) (Q9UBC0 whole entry, looked up): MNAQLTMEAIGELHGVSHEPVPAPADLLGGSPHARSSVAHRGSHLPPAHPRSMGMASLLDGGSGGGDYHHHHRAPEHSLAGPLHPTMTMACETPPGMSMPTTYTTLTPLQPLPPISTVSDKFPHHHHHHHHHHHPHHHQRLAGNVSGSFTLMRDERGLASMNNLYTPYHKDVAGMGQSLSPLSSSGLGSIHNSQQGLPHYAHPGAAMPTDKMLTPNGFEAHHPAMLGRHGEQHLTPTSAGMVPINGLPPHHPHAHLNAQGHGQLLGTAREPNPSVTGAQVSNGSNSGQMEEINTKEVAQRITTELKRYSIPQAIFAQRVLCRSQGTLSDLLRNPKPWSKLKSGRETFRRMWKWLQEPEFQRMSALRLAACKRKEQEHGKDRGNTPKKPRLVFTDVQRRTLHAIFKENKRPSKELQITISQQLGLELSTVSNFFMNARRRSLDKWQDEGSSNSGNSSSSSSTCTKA
Chain of Hypoxia-inducible factor 1-alpha (Homo sapiens) (Q16665 whole entry, looked up): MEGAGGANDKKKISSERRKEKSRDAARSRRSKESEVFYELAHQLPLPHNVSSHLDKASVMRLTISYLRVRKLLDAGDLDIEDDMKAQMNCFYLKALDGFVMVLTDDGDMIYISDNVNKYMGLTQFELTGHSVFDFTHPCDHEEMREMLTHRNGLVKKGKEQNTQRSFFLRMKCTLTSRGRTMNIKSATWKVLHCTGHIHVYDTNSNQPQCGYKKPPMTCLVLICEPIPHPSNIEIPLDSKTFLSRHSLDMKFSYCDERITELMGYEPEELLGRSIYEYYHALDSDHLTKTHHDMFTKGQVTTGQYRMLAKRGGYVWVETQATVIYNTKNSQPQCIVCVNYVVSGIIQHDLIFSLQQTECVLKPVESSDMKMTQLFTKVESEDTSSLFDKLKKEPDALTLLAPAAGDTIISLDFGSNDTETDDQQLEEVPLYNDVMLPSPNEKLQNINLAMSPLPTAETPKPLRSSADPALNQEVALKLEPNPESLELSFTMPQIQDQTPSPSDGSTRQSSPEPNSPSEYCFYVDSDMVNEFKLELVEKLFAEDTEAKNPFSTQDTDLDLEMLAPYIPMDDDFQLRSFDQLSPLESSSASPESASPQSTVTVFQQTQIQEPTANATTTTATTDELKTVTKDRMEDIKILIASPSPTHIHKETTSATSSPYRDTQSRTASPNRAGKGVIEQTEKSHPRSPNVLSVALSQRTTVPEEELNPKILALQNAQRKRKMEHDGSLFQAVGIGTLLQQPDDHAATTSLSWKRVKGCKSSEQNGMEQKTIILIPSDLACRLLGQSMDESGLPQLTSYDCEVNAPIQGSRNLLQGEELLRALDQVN
Chain of Signal transducer and activator of transcription 3 (Homo sapiens) (P40763 whole entry, looked up): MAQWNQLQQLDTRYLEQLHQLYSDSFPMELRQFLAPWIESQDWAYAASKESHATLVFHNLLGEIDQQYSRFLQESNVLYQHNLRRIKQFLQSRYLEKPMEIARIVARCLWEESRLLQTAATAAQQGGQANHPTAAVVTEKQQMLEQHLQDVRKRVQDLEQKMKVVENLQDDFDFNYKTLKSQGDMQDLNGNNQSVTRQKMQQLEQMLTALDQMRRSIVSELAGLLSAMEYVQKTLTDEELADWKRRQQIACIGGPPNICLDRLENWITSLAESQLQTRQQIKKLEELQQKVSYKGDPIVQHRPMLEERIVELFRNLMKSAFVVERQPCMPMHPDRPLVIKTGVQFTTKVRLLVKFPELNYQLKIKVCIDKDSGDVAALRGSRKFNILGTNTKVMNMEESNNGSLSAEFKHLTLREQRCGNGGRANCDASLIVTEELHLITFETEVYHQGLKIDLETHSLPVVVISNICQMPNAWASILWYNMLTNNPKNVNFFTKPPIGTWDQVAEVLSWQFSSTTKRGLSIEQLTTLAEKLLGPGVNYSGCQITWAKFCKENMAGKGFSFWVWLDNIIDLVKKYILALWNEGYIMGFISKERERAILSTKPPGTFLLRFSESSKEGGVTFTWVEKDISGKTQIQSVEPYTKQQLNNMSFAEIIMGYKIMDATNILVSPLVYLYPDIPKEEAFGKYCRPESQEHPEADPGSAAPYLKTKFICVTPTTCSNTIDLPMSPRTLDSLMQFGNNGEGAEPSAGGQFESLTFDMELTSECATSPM
Chain of Transcription factor Sp1 (Homo sapiens) (P08047 whole entry, looked up): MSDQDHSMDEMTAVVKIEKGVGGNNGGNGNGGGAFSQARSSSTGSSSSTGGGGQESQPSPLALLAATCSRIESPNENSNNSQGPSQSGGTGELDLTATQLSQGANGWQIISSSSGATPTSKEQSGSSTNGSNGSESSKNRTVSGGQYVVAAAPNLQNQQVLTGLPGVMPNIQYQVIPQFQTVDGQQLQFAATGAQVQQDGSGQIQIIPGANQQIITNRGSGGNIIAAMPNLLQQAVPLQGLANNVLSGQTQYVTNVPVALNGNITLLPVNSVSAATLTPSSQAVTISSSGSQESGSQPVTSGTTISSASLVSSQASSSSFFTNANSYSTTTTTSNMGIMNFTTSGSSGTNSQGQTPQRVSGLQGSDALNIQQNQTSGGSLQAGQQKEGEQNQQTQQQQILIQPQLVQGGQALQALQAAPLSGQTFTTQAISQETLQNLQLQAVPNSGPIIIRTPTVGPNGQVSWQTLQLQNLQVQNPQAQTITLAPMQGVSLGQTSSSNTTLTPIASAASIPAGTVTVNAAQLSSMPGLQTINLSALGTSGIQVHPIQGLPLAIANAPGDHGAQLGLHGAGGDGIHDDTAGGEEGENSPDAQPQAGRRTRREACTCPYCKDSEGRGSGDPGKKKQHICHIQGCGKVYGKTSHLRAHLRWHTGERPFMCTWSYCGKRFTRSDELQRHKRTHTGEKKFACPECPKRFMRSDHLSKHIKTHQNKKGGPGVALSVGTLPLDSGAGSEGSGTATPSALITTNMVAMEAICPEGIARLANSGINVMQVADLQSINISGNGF
Chain of Paired box protein Pax-6 (Homo sapiens) (P26367 whole entry, looked up): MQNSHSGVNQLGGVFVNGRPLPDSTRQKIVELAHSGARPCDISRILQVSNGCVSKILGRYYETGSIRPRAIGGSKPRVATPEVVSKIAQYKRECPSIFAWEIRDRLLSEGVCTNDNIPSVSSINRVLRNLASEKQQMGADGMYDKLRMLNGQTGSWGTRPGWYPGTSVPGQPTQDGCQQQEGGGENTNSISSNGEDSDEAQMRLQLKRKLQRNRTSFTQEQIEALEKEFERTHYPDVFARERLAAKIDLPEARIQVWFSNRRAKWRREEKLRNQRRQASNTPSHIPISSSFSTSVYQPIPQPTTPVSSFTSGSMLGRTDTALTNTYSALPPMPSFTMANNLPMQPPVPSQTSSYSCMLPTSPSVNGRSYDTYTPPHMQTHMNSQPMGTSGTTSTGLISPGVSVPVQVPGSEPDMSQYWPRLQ
Chain of Heat shock factor protein 1 (Homo sapiens) (Q00613 whole entry, looked up): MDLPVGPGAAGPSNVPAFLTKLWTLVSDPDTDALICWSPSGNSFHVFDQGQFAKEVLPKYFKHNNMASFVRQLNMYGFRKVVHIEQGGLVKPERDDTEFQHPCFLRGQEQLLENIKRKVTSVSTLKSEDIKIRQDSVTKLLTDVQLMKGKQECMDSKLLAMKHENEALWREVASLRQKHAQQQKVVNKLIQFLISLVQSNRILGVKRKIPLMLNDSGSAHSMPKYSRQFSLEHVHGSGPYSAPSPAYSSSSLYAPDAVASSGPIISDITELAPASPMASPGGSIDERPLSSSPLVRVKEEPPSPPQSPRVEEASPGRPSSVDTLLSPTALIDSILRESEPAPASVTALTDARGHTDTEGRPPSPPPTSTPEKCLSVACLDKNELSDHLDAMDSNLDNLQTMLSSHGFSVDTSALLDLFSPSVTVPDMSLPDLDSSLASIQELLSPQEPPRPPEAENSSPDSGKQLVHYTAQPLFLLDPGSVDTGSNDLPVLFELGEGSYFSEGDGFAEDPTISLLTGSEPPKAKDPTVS

Turning to `O=C(O)CCN(C1(C(=O)NO)CCCC1)S(=O)(=O)c1ccc(Oc2ccc(F)cc2)cc1`, the compound was classed as inactive in experiment [1], in [2], in experiment [3], in experiment [4], in experiment [5] and in experiment [6]. The result in experiment [7], in [8], in [9], in experiment [10], in experiment [11] and in [12] was inactive. In addition, the call in experiment [13], in [14], in experiment [15], in experiment [16] and in experiment [17] was inactive.

In the case of `Nc1nc2ncc(CNc3ccc(C(=O)N[C@@H](CCC(=O)O)C(=O)O)cc3)nc2c(=O)[nH]1`, the call in [18], in experiment [1], in [2], in experiment [3], in [5] and in [7] was inactive. Further, the result in experiment [8], in experiment [9], in experiment [10], in experiment [11], in [19] and in [12] was inactive. The compound was classed as inactive in experiment [13], in [14], in [15], in experiment [16] and in experiment [17].

As for `CCCN(C1CCN(C(=O)C2CCNCC2)CC1)[C@@H]1CCc2ccc(OC)cc2C1`, the compound was called inactive in [18], in experiment [2], in experiment [3], in experiment [4], in [5] and in [7]. Also, the outcome in experiment [9], in experiment [11], in [19], in [14], in experiment [15] and in [16] was inactive. The AC50 in experiment [1] was 90.6 µM (active); in experiment [8], 157 µM (active); in [10], 100 µM (active); in [13], 177 µM (active); in experiment [17] it was 113 µM (active).

On to `CC(C)=CCCC(C)CCO` (configuration not stated), for which the result in experiment [1], in [2], in [3], in experiment [5], in experiment [7] and in experiment [9] was inactive. Besides, the outcome in [11], in experiment [19], in [12], in [13], in experiment [14] and in experiment [15] was inactive. Further, the compound was called inactive in experiment [16]. Also, the AC50 in experiment [4] is 178 µM (active); in experiment [10] it was 26.6 µM (active); in [17], 167 µM (active).

Regarding `O=C(O)CC(O)C(=O)O` (configuration not stated), the outcome in experiment [1], in [2], in [3], in experiment [4], in [5] and in [7] was inactive. The result in experiment [8], in experiment [9], in [10], in experiment [19], in [13] and in experiment [14] was inactive. Also, the compound was called inactive in experiment [15], in experiment [16] and in [17].

(Values after PubChem BioAssay (EPA / NIEHS).)
